{
  "source": "PubChem BioAssay (NCI)",
  "note": "The panel holds about 79,000 compounds, 15% with a hit somewhere; the sample as a whole holds those more often. Calls of active or inactive are those of the source. No stated cut-off is given here; in the data, active means growth inhibition above about 70%; inactive means the rest.",
  "data": [
    {"test": "NCI Yeast Anticancer Drug Screen. Data for the CLN2oe strain (AID 163);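 further: 0% = growth of vehicle-only control cultures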", "conditions": "S. cerevisiae CLN2oe strain, at 33.0 µM, hits give high values", "how_it_was_run": "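Compound-treated yeast; growth vs vehicle ctrl = % inhibition. Genetically altered strain (cell-cycle control).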", "values": [
      {"smiles": "CN(C)c1ccc(C2CC(C)(O)Oc3cc4c(cc32)OCO4)cc1", "note": "(configuration not stated)", "growth inhibition": "-3% (inactive)"},
      {"smiles": "O=P(NC1CCCCC1)(OCc1ccccc1)OCc1ccccc1", "growth inhibition": "12% (inactive)"},
      {"smiles": "COc1oc(C(=O)NC2CCCCC2)c(-c2ccc(Cl)cc2)c1S(=O)(=O)c1ccccc1", "growth inhibition": "91% (active)"},
      {"smiles": "C[Si](C)(C)/C=C/CCNC(C#N)c1ccccc1", "note": "(configuration not stated)", "growth inhibition": "42% (inactive)"},
      {"smiles": "CCOc1ccc(NC(=O)C2=C(C)NC(C)=C(C(=O)Nc3ccc(OCC)cc3)C2c2cccc([N+](=O)[O-])c2)cc1", "growth inhibition": "4% (inactive)"},
      {"smiles": "CN(C)CCOC1(Cc2ccc(F)cc2)CCC(C(C)(C)C)CC1", "note": "(configuration not stated)", "growth inhibition": "-2% (inactive)"},
      {"smiles": "CC1(C)CC(=O)C(/C=N/c2nc(-c3ccccc3)cs2)=C(O)C1", "growth inhibition": "25% (inactive)"},
      {"smiles": "CC(=O)Nc1ccc2c(c1)Cc1cc(N=C3C=CC(=O)O3)ccc1-2", "growth inhibition": "99% (active)"},
      {"smiles": "O=C1C=C(Cl)C(=O)C(c2ccc(Cl)cc2)=C1", "growth inhibition": "98% (active)"},
      {"smiles": "CCCCCCCCCCCC(O)S(=O)(=O)O", "note": "(configuration not stated)", "growth inhibition": "-2% (inactive)"},
      {"smiles": "CC(C)OC(=O)c1ccc(CCc2cc(O)c(Br)cc2O)cc1", "growth inhibition": "92% (active)"},
      {"smiles": "CCc1cc(O)c(Cl)c(C)c1Cl", "growth inhibition": "28% (inactive)"},
      {"smiles": "C(=Nc1ccc(-c2cc(-c3ccccc3)nc3ccc4ccccc4c23)cc1)c1ccccc1", "growth inhibition": "38% (inactive)"},
      {"smiles": "CSc1nc(C)c(CCOC(C)=O)c(N=P(c2ccccc2)(c2ccccc2)c2ccccc2)n1", "growth inhibition": "3% (inactive)"},
      {"smiles": "CS(=O)(=O)SCc1ccc([N+](=O)[O-])cc1", "growth inhibition": "98% (active)"},
      {"smiles": "COC1=C(OC)C(=O)C(Sc2ccc3ccccc3c2)=CC1=O", "growth inhibition": "85% (active)"},
      {"smiles": "COc1nc2c(c(=O)n1C)N=C(c1ccccc1)[C@H](C(CC(=O)c1ccccc1)c1ccccc1)C(c1ccccc1)N2", "note": "(some centres not stated)", "growth inhibition": "13% (inactive)"},
      {"smiles": "Cc1cc(-c2cc(C)c(O)c(C(C)(C)C)c2)cc(C(C)(C)C)c1O", "growth inhibition": "15% (inactive)"},
      {"smiles": "Nc1cc(N)c(N=Nc2cccc3c(S(=O)(=O)O)cccc23)cc1N=Nc1cc([N+](=O)[O-])ccc1O", "growth inhibition": "-7% (inactive)"},
      {"smiles": "Nc1ccc(F)cc1S", "growth inhibition": "43% (inactive)"},
      {"smiles": "Brc1ccccc1-c1ncc(-c2ccccc2)o1", "growth inhibition": "6% (inactive)"},
      {"smiles": "COc1cc(C2SCC(=O)N2c2ccc(-c3ccc(-n4c(-c5ccccc5)nc5ccccc5c4=O)cc3)cc2)ccc1O", "note": "(configuration not stated)", "growth inhibition": "-14% (inactive)"},
      {"smiles": "Nc1ncnc2c1ncn2C1OC(CO)CC1O", "note": "(configuration not stated)", "growth inhibition": "47% (inactive)"},
      {"smiles": "COc1cc(CSc2ccc(O)cc2)cc(O)c1O", "growth inhibition": "12% (inactive)"},
      {"smiles": "CCOC(=O)C1N=[N+](c2ccccc2)C(=O)/C1=C\\n1c(=S)[nH]c2ccc([N+](=O)[O-])cc21", "note": "(configuration not stated)", "growth inhibition": "4% (inactive)"},
      {"smiles": "CNC(=O)OCc1c(COC(=O)NC)c2n(c1C)-c1ccc(OC)cc1CCC2", "growth inhibition": "87% (active)"},
      {"smiles": "O=C(NNc1ccccc1)c1ccc(Cl)c(Cl)c1", "growth inhibition": "14% (inactive)"},
      {"smiles": "Cc1ccc(CC2(OCCN(C)C)CCC(C(C)(C)C)CC2)cc1", "note": "(configuration not stated)", "growth inhibition": "42% (inactive)"},
      {"smiles": "CCCC/C=C/C(C)(C(=O)OCC)C(=O)OCC", "growth inhibition": "-1% (inactive)"},
      {"smiles": "CCc1c(Cl)c(C)cc(O)c1Cl", "growth inhibition": "6% (inactive)"},
      {"smiles": "O=C(/C=C(/c1ccccc1)N1CCCCC1)c1ccccc1", "growth inhibition": "-4% (inactive)"},
      {"smiles": "CCCC(=O)Oc1ccc(/C=N/NC(N)=S)nc1", "growth inhibition": "-6% (inactive)"},
      {"smiles": "CCc1nc2ccc(NCCN(C)C)c3c(=O)c4ccccc4n1c23", "growth inhibition": "33% (inactive)"},
      {"smiles": "Cc1sc2ccc3ccccc3c2[n+]1C", "growth inhibition": "-19% (inactive)"},
      {"smiles": "COc1c(O)c(C=O)c(Br)c(C=O)c1O", "growth inhibition": "40% (inactive)"},
      {"smiles": "Cc1ccc(Cl)cc1NC(=O)OCCN(C)C(=O)Nc1cc(Cl)ccc1C", "growth inhibition": "-33% (inactive)"},
      {"smiles": "Cc1nc2ccccc2nc1NNc1ccccc1", "growth inhibition": "18% (inactive)"}
    ]}
  ]
}
